Whole data set: some 39,000 sequences, median “fluorescence intensity (a.u.)” near 4,300, cut for the highest 2% near 39,000. This is one part of a sample in which the highest values are shown more often than they occur.
Target: T1, OsSMF1 (Oryza sativa, UniProt Q6ZLB0 1-436)
T1 sequence: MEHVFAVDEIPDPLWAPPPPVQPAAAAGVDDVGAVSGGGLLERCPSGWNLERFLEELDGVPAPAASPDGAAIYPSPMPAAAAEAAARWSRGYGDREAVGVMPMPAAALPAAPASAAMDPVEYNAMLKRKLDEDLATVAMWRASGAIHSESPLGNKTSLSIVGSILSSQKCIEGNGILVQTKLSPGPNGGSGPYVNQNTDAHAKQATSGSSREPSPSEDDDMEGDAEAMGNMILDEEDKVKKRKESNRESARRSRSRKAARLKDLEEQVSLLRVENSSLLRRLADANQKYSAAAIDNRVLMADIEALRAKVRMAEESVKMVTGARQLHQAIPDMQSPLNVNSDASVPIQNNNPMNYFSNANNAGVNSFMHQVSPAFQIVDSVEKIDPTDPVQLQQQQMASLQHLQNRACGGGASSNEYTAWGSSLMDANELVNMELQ
Assay: protein-binding microarray (RPBM); PBS, 2% BSA, 51.3 ng/ul salmon testes DNA, 50 uM zinc acetate, 200 nM TF, 25 C, 1 h; high values mean tight binding
Conditions: protein: recombinant; tags: N-terminal polyhistidine and DsRed monomer fusion (pET32a); chain copies: 2; label: CyDye5-dUTP incorporated in the synthesized complementary strand; 3' TTTTT single-stranded linker to array surface; dsDNA, one strand shown
Outline: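 Ni–NTA purification followed expression in E. coli BL21-CodonPlus of transcription factors fused N-terminally to a polyhistidine tag and DsRed. At 200 nM in PBS with 2% BSA, salmon testes DNA and 50 µM zinc acetate, the protein was incubated for 1 h at 25 °C with a custom Agilent array that had been primer-extended with Cy5-dUTP and blocked with 2% BSA. After washing, the array was read on an Axon 4000B scanner. The binding signal is per-feature fluorescence intensity in arbitrary units.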

Sequence	binding signal
AGGACACGTAGCATTTCCTCCTCAAGCAAGAGGAGCAGTACGGAGTCACCTAGTGCAG	4000 fluorescence intensity (a.u.)
AGAGGGGAGGAAGAAGGAAGGAGAGATGGGTCCGACATGTCGGAGTCACCTAGTGCAG	26900 fluorescence intensity (a.u.)
TCGCAACAACAAGAATGATGATGGCATGACGAAAATGCTACGGAGTCACCTAGTGCAG	3570 fluorescence intensity (a.u.)
ACCAACGGCCCGAGTCCGACACACGTCTCACGCACGAGCACGGAGTCACCTAGTGCAG	3910 fluorescence intensity (a.u.)
CTGAATTTAGACACCTCAGCGCCACGTCAACTGGCGCTGACGGAGTCACCTAGTGCAG	18400 fluorescence intensity (a.u.)
TTAATTAATTAACGTATGTACTCAGGAATTATATATAATACGGAGTCACCTAGTGCAG	35600 fluorescence intensity (a.u.)
TAGAGAGCGGTTTTGCTGACGTGGCGTATACGTGACGGTACGGAGTCACCTAGTGCAG	33100 fluorescence intensity (a.u.)
AAAATTGTTCAAAGGATGGCGTAACTTTGGCGTGGAATTACGGAGTCACCTAGTGCAG	3180 fluorescence intensity (a.u.)
ACCATCTCTCTCTCTCTCTCTGCATGCATATCTTCTCCTCCGGAGTCACCTAGTGCAG	3210 fluorescence intensity (a.u.)
CTTGTTTGATCAAACCGATGCGACGCAGAGAGAGAGAGGTCGGAGTCACCTAGTGCAG	39400 fluorescence intensity (a.u.)
ACTAAGCTGCCACGTGGATGCCACGTCAGCGAAAACCACCCGGAGTCACCTAGTGCAG	61800 fluorescence intensity (a.u.)
GACTCCCGCGTGCTCGCCGCGCCGCCCACCGTCACCGCCTCGGAGTCACCTAGTGCAG	3230 fluorescence intensity (a.u.)
AGTTCTACTTGAGTTATGTAATGAATCACAATGCCTTCATCGGAGTCACCTAGTGCAG	53400 fluorescence intensity (a.u.)
ACATGATTTGTGCTCCATGACCTCTTTCTTCTATTATCTACGGAGTCACCTAGTGCAG	7980 fluorescence intensity (a.u.)
CTCTGGCGATGTGGCGTCTGGTCAAATTCATTGTCTCTACCGGAGTCACCTAGTGCAG	47900 fluorescence intensity (a.u.)
TAGTAGATCTAGTATTTTATCTTTAGTCCATCTACCGAGCCGGAGTCACCTAGTGCAG	28500 fluorescence intensity (a.u.)
CGCCGCCGGCCGCGCCGCCGCTGCCGCCGTCGCCCCGCGCCGGAGTCACCTAGTGCAG	3450 fluorescence intensity (a.u.)
GGCGGCACAGGTCGCCGTCGTCGCCACCGACGCGGCGTCGCGGAGTCACCTAGTGCAG	3730 fluorescence intensity (a.u.)
ATCTACTGATTTACAACCTCCTTAATTAACAAGCACGGGTCGGAGTCACCTAGTGCAG	24600 fluorescence intensity (a.u.)
ATCGCGCATCCACTCCACACCACACGCTTCACTGGTTCCGCGGAGTCACCTAGTGCAG	3870 fluorescence intensity (a.u.)
TATACACCACGTTTGCTGGCTTGGCTTCCTTCCACACTCCCGGAGTCACCTAGTGCAG	4000 fluorescence intensity (a.u.)
CTTGGTGGTTTTATAGGGTGGTTTCGCTGACGTGGCGTGGCGGAGTCACCTAGTGCAG	44600 fluorescence intensity (a.u.)
TTTGACATAGATGTGTTCCTCTAATGACATAGATGTGTTCCGGAGTCACCTAGTGCAG	3230 fluorescence intensity (a.u.)
AGATCTGCACAACCATAACGGCTAAAGAGGAGATACCAAACGGAGTCACCTAGTGCAG	65500 fluorescence intensity (a.u.)
CGTCCCTTGGACGTCATCTTCTCCTCACGTGCATTGCCTCCGGAGTCACCTAGTGCAG	4360 fluorescence intensity (a.u.)
GAGTTGAGTTTAGACTTTCTAGAGTGGTATATGTATGTTTCGGAGTCACCTAGTGCAG	40900 fluorescence intensity (a.u.)
CGAGCCCACTCGAGGTGACTCACCTTGTTCCTCCACCAGTCGGAGTCACCTAGTGCAG	18500 fluorescence intensity (a.u.)
CAGTCCACATAACCTGAACCCAGCGTCAATCCGCAAGCAACGGAGTCACCTAGTGCAG	40200 fluorescence intensity (a.u.)

Sequence	binding signal
TGCATAAGGATAATCCGGTCGTCAGCAAACAATGCATTCACGGAGTCACCTAGTGCAG	3450 fluorescence intensity (a.u.)
TGGAGGCGACGTGGCGGTCGTTGACTCGTTGTGTGCTCGACGGAGTCACCTAGTGCAG	7090 fluorescence intensity (a.u.)
TGGTTGTATTAGGTTAATAAGCCACGTCAGTGAAAAGCACCGGAGTCACCTAGTGCAG	16100 fluorescence intensity (a.u.)
ACCAAAGTTGGTACAAGTGTATAATCAGAATGGGAGAGCGCGGAGTCACCTAGTGCAG	21600 fluorescence intensity (a.u.)
CAAATGCCACCTAAGCGCCACGTCAACCCCATAGACTAGGCGGAGTCACCTAGTGCAG	34200 fluorescence intensity (a.u.)
ATCTTGATATCTGCAACATAAAATGTAACATCAGATTTAACGGAGTCACCTAGTGCAG	39500 fluorescence intensity (a.u.)
TCCCCGTCTTTTCCTTCCGCCTCACCAACCTCGTCTCGTCCGGAGTCACCTAGTGCAG	3330 fluorescence intensity (a.u.)
GGCGGAGACGCGGGCGTGGCTCGGCGGCCTGCTAGTGTGACGGAGTCACCTAGTGCAG	3340 fluorescence intensity (a.u.)
ACTTTGTACTAGTTTTCATATTATGTCATTCTTTAACCATCGGAGTCACCTAGTGCAG	3650 fluorescence intensity (a.u.)
CATATAATTGATAGCAGCATGACAGATTGCCAGTTAGCCGCGGAGTCACCTAGTGCAG	3290 fluorescence intensity (a.u.)
ACCTTCATTGGATCTGCCTCCCTGCAAGCCTCTGCCTCAACGGAGTCACCTAGTGCAG	43300 fluorescence intensity (a.u.)
GGATCCCATTAACACGTGTCACCGTGGCATGCCACGTCATCGGAGTCACCTAGTGCAG	51400 fluorescence intensity (a.u.)
CTTCGCTCTCTTTTCCATTGCAGAGCCCTCACGCTTCCGCCGGAGTCACCTAGTGCAG	3570 fluorescence intensity (a.u.)
AAATTCCACGTGCCACATATTTCGTTCATTTGAGTTTATTCGGAGTCACCTAGTGCAG	8820 fluorescence intensity (a.u.)
AATCGGTGTCGTTTTGCACGGCGTGTGCCACGTCAGCGTTCGGAGTCACCTAGTGCAG	52000 fluorescence intensity (a.u.)
TGACCTACTTGCACTTATAATTTATAGTATTATGATGTGTCGGAGTCACCTAGTGCAG	3290 fluorescence intensity (a.u.)
CTAGTTCGCCTTCCACGTACGCACTTGGCGTCGTATCTGCCGGAGTCACCTAGTGCAG	6440 fluorescence intensity (a.u.)
CCCTGGGTGGTTTTGGAGGTGGTTTTGGTTGACGTGGCGCCGGAGTCACCTAGTGCAG	21400 fluorescence intensity (a.u.)
TGTTGATGGCGTCATTATTTACATGGTATGGTGCATTTGGCGGAGTCACCTAGTGCAG	14600 fluorescence intensity (a.u.)
GGGGCCACATCGTCAGTGAAACGGACGGGTATAGGGTTAGCGGAGTCACCTAGTGCAG	3270 fluorescence intensity (a.u.)
CGCACGATGATCATGTGTTGGTGTTGGCATGCAATGCAACCGGAGTCACCTAGTGCAG	3780 fluorescence intensity (a.u.)
GACATCTGGAGGCGTCATGCAAGATGTCACATCCATAGAACGGAGTCACCTAGTGCAG	3940 fluorescence intensity (a.u.)
AAATTCGTTCTACAACTAAACAGGTTGCTTCAGAGTGCAACGGAGTCACCTAGTGCAG	30800 fluorescence intensity (a.u.)
AGCCAAAGCATTTGCCATCCGATGAGGGCGTACTATTAAACGGAGTCACCTAGTGCAG	28000 fluorescence intensity (a.u.)
CCAGTTAGGCCCACGAGTAGGTGGAACGACCACCTCACGGCGGAGTCACCTAGTGCAG	3710 fluorescence intensity (a.u.)
CCGAATCCGGCCACCCCGCCGCCTCCACGCGCATCACCGCCGGAGTCACCTAGTGCAG	3220 fluorescence intensity (a.u.)
TTGTTGGTGTTTCCTCGTCCGCGTCGTCGGTTGCATTCTCCGGAGTCACCTAGTGCAG	3190 fluorescence intensity (a.u.)

Source: article PMC7819943, “Rice protein-binding microarrays: a tool to detect cis-acting elements near promoter regions in rice”
